The results in this text go back to PubChem BioAssay (NCI).

Some test systems named below: NCI-H23 lung; NCI-H226 lung; NCI-H322M lung; HOP-62 NSCLC; NCI-H460 lung; HOP-92 NSCLC; NCI-H522 lung; A549/ATCC NSCLC; 786-0 renal; COLO 205 colon; DU-145 prostate; K-562 leukemia; MALME-3M melanoma; MDA-MB-231 breast; SF-268 CNS; SF-295 CNS; SF-539 CNS; M14 melanoma.
Holding throughout (assay): NCI-60 one-dose screen, 48 h (100 = growth as untreated, 0 = no growth, -100 = all killed)
What all share (settings): 10 µM unless noted

Molecules are shown by their SMILES. This is part of a sample that, as a whole, favours compounds with a hit. Of some 83,000 tested, about 20% had one in any assay.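 A percent growth of 40 corresponds to 60% growth inhibition; 0 means no net growth; -100 means all cells died. Active threshold: below 10.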 Values without a mark were called inactive. Active and inactive are the calls of the source.

In the case of `Cc1ccsc1C(NC(=O)c1ccccc1)c1cc(Cl)c2cccnc2c1O` (centres undefined), the growth in the experiment on NCI-H23 lung is 28.1%; with NCI-H226 lung, 38.5%; in the experiment on NCI-H322M lung, 32%; with HOP-62 NSCLC, 15%; in the experiment with NCI-H460 lung, 7.44% (active); with HOP-92 NSCLC, 35%. The growth is 9.39% (active) in the experiment with NCI-H522 lung; 14.3% with A549/ATCC NSCLC; 18.2% in the experiment with 786-0 renal; 11.7% with COLO 205 colon; 41.2% in the experiment with DU-145 prostate; 10.4% in the experiment with K-562 leukemia. Besides, the growth is 47.4% with MALME-3M melanoma; 37.8% in the experiment on MDA-MB-231 breast; 31.6% in the experiment on SF-268 CNS; 1.35% (active) with SF-295 CNS; 18.7% with SF-539 CNS; 12.3% in the experiment with M14 melanoma.

`Cc1nn(-c2nc3ccccc3[nH]2)c2c1C(c1ccc(OCc3ccc(F)cc3)cc1)CC(=O)N2` (centres undefined): the growth was 46.9% in the experiment on NCI-H23 lung; 74.5% with NCI-H226 lung; 70.4% in the experiment on NCI-H322M lung; 69.5% in the experiment with HOP-62 NSCLC; 48% in the experiment on NCI-H460 lung; 72% in the experiment on HOP-92 NSCLC. The growth was 30.5% with NCI-H522 lung; 41.8% in the experiment with A549/ATCC NSCLC; 63.4% in the experiment on 786-0 renal; 103% in the experiment on COLO 205 colon; 96% in the experiment with DU-145 prostate; 87.6% in the experiment on K-562 leukemia. Besides, the growth in the experiment with MALME-3M melanoma was 81.3%; in the experiment with MDA-MB-231 breast, 42.8%; in the experiment on SF-268 CNS, 46.7%; in the experiment with SF-295 CNS, 19%; in the experiment on SF-539 CNS, 56.7%; with M14 melanoma, 58.5%.

In the case of `CC(C)[C@@H](C)/C=C/[C@@H](C)[C@H]1CCC2=C3C=CC4=CC(=O)CC[C@]4(C)[C@H]3CC[C@@]21C`, the growth in the experiment on NCI-H23 lung was 96%; with NCI-H226 lung, 93.2%; in the experiment on NCI-H322M lung it was 93.9%; in the experiment on HOP-62 NSCLC, 104%; with NCI-H460 lung, 107%; in the experiment with HOP-92 NSCLC, 86.6%. In addition, the growth was 67.2% in the experiment with NCI-H522 lung; 77.4% in the experiment with A549/ATCC NSCLC; 101% in the experiment with 786-0 renal; 105% with COLO 205 colon; 105% in the experiment with DU-145 prostate; 92.6% in the experiment with K-562 leukemia. The growth in the experiment with MALME-3M melanoma is 110%; with MDA-MB-231 breast, 105%; with SF-268 CNS it was 98.9%; with SF-295 CNS, 94.9%; in the experiment on SF-539 CNS it was 106%; in the experiment on M14 melanoma, 98.6%.

For the compound `CCCCCCCC(=O)SCC/C=C/[C@@H]1CC(=O)NCc2cccc(n2)C2=N[C@@](C)(CS2)C(=O)N[C@@H](C(C)C)C(=O)N1`, the growth is 41.7% in the experiment on NCI-H23 lung; 68.9% in the experiment on NCI-H226 lung; 15.6% in the experiment with NCI-H322M lung; 12.3% in the experiment with HOP-62 NSCLC; 20% in the experiment with NCI-H460 lung; 38% in the experiment on HOP-92 NSCLC. The growth with NCI-H522 lung was -1.71% (active); in the experiment with A549/ATCC NSCLC, 15.4%; in the experiment with 786-0 renal, 54%; in the experiment with COLO 205 colon, -41.6% (active); with DU-145 prostate, 28.9%; in the experiment with K-562 leukemia, 16%. Further, the growth is 2.46% (active) in the experiment on MALME-3M melanoma; 21.9% in the experiment on MDA-MB-231 breast; 53.6% in the experiment with SF-268 CNS; -1.52% (active) in the experiment with SF-295 CNS; 48.6% in the experiment with SF-539 CNS; 35.6% in the experiment with M14 melanoma.

As to `C=C1C(=O)O[C@H]2[C@H]1CC/C(Cn1cc(-c3cc(C)c(C)cc3C)nn1)=C\CC[C@@]1(C)O[C@@H]21`, the growth in the experiment on NCI-H23 lung was -61.3% (active); in the experiment with NCI-H226 lung, -65.2% (active); with NCI-H322M lung it was 68.3%; in the experiment with HOP-62 NSCLC it was 55.7%; with NCI-H460 lung it was 36.5%; with HOP-92 NSCLC it was -79% (active). Besides, the growth was -64.2% (active) with NCI-H522 lung; 26% in the experiment with A549/ATCC NSCLC; -77.5% (active) with 786-0 renal; -70.5% (active) in the experiment with COLO 205 colon; -100% (active) in the experiment on DU-145 prostate; -10.7% (active) in the experiment on K-562 leukemia. The growth was -79.8% (active) in the experiment with MALME-3M melanoma; -73.7% (active) with MDA-MB-231 breast; -54.5% (active) with SF-268 CNS; 59.8% with SF-295 CNS; -82.9% (active) with SF-539 CNS; -57.3% (active) in the experiment with M14 melanoma.

In the case of `O=C1CC(c2ccc(Cl)cc2)c2ncn(-c3cccc(Cl)c3)c2N1` (centres undefined), the growth in the experiment on NCI-H23 lung is 72%; with NCI-H226 lung, 71%; in the experiment with NCI-H322M lung, 91.6%; with HOP-62 NSCLC, 51.2%; in the experiment on NCI-H460 lung, 34%; in the experiment on HOP-92 NSCLC it was 60.8%. For the same compound, the growth in the experiment on NCI-H522 lung is 27.6%; in the experiment with A549/ATCC NSCLC, 45.2%; with 786-0 renal, 55%; with COLO 205 colon, 97.7%; in the experiment with DU-145 prostate it was 62.9%; in the experiment with K-562 leukemia, 23.8%. The growth in the experiment on MALME-3M melanoma is 53.2%; with MDA-MB-231 breast it was 48.3%; with SF-268 CNS it was 58.2%; with SF-295 CNS, 47.6%; in the experiment on SF-539 CNS, 33%; with M14 melanoma, 21.6%.

As for `CC[n+]1c(/C=C/C=C2\N(C)c3ccccc3C2(C)C)sc2ccccc21`, the growth in the experiment with NCI-H23 lung was 20%; in the experiment on NCI-H226 lung, 20%; in the experiment on NCI-H322M lung, 25.6%; in the experiment on HOP-62 NSCLC, 11.7%; with NCI-H460 lung, 7.56% (active); in the experiment on HOP-92 NSCLC it was -3.67% (active). The growth is 9.12% (active) with NCI-H522 lung; 11.9% in the experiment with A549/ATCC NSCLC; 14.8% in the experiment on 786-0 renal; -59.2% (active) in the experiment with COLO 205 colon; 20.3% in the experiment on DU-145 prostate; 2.44% (active) in the experiment with K-562 leukemia. Besides, the growth in the experiment on MALME-3M melanoma is 13.6%; in the experiment on MDA-MB-231 breast, 8.67% (active); in the experiment with SF-268 CNS, 25.6%; with SF-295 CNS, -6.72% (active); in the experiment with SF-539 CNS it was 19.9%; with M14 melanoma, 12.6%.

Turning to `COc1cc2c3c(c1)nc(C)n3CCC2`, the growth in the experiment with NCI-H23 lung is 98.4%; in the experiment on NCI-H226 lung, 91.1%; in the experiment on NCI-H322M lung, 108%; with HOP-62 NSCLC, 90.7%; with NCI-H460 lung, 104%; with HOP-92 NSCLC it was 94.9%. In addition, the growth in the experiment on NCI-H522 lung is 93.4%; in the experiment with A549/ATCC NSCLC it was 82%; in the experiment with 786-0 renal, 98.1%; in the experiment on COLO 205 colon it was 107%; in the experiment with DU-145 prostate, 109%; in the experiment on K-562 leukemia it was 98.8%. Moreover, the growth is 110% in the experiment with MALME-3M melanoma; 107% in the experiment on MDA-MB-231 breast; 107% in the experiment on SF-268 CNS; 95.8% with SF-295 CNS; 97.9% in the experiment with SF-539 CNS; 100% in the experiment with M14 melanoma.
